# Nrf2 activator = activators of Nrf2 (ARE) signaling; actives 0.31% (n = 410,000); AREc32 ARE-luciferase reporter (MCF7-derived line), luminescence, 24 h; Potency, µM (top dose mostly 46.1 µM), usual class: activators; note: nearly all actives have a fitted effect of over 65% in size
#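 Each well held 1000 AREc32 cells, which were incubated with compound for 24 hr at 37 deg C after overnight attachment, and ARE reporter activity was quantified by firefly luciferase luminescence.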
# IL2 activator = activates IL-2 in a cell-based reporter assay; IL-2 activation reporter assay, cell-based qHTS; stimulated with anti-CD3/CD4/CD28 beads; in transgenic mouse T cells; activation, % (series mostly up to about 46 µM); actives 0.065% (n = 360,000); in the data active = activation above about 50%; inconclusive = mostly about 30% to 49%
#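 Screening format: compound pinned onto unstimulated transgenic mouse T cells, 60 min incubation, then anti-CD3/anti-CD4/anti-CD28 bead stimulation for 18 hours at 37 degrees C, followed by EGFP and DsRed detection.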
# ELG1 DNA repair = blocks ELG1-dependent DNA repair in HEK293T cells | HEK293T ELG1-luciferase reporter, luminescence, 16 h; DNA damage induced by 5-fluorouridine | Potency, µM (titrated, usually from 46.1 µM), usual class: inhibitors | actives 2.3% (n = 330,000) | AID 504467; note: nearly all actives have a fitted effect of over 55% in size
#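 Cells (2,000 per well) received 5-fluorouridine plus test compound or DMSO and were incubated 16 hr at 37 °C, 5% CO2. Luciferase activity was read by luminescence 30 min after ONE-Glo addition; signal suppression marked inhibition of damage-induced ELG1 function.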
# BRCA1 expr act = BRCA1 expression activation. MCF7-BRCA1-FFLuc reporter, luminescence, 48 h; response scale: scaled: vehicle 0%, 10 µM genistein 100%. Potency, µM (top dose mostly 46.1 µM), usual class: activators. actives 1.1% (n = 380,000). AID 624202; note: nearly all actives have a fitted effect of over 80% in size
#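 MCF7-BRCA1-FFLuc cells, 2000/well in phenol-red-free MEM, attached 2 h then treated 48 h at 37 C. Luciferase luminescence read 15 min after reagent; normalized to genistein maximum activation (10microM) and DMSO, concentration-response fitted.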
# Numbers stand for hits; – = inactive; ? = inconclusive; · = no result shown; [ ] = dose if it differs, or a comment. In the library only some 3.1% were active in any assay of this set; here they are far more common. Unless noted, calls come from the whole dose curve; as a rule, active = well fitted curve in the direction sought with a large enough effect; inconclusive = small, poorly fitted or top-dose-only effect, or another doubt; inactive = no such curve, though single readings can be large; an effect the other way counts as inactive or inconclusive.
SMILES,Nrf2 activator,IL2 activator,ELG1 DNA repair,BRCA1 expr act
OC(c1ccc(F)cc1)c1nc(-c2cc3ccccc3o2)cs1 (configuration not stated),–,–,·,1.8µM
O=c1/c(=C\c2ccc(O)cc2)sc2nc(-c3ccccc3)c(-c3ccccc3)n12,–,99,–,–
COc1ccc(CNC(=O)Cn2c(=O)cc(-c3ccccc3)c3c(C)nn(C)c32)cc1,–,·,·,·
CC(C)C(=O)Nc1nnc(COc2ccc(Cl)cc2)s1,–,–,–,–
COc1ccc(N(Cc2cc3cccc(C)c3[nH]c2=O)C(=O)c2cccc(Cl)c2)cc1,–,·,·,·
O=C(Nc1ccc([N+](=O)[O-])cc1)c1ccccc1F,–,–,?,4.5µM
COc1cccc(NC(=O)C2CCN(S(=O)(=O)c3cccc4nonc34)CC2)c1,–,·,·,–
CCc1ccc(NC(=O)c2sc3nc(C)nc(N4CCN(c5ccccn5)CC4)c3c2C)cc1,–,–,–,–
Cc1nn(C)c(C)c1CNC(=O)Nc1cccc(Cl)c1,–,–,?,4µM
COCCNC(=O)c1ccc(-c2nc(CS(=O)(=O)c3ccccc3)c(C)o2)cc1,–,·,·,·
O=C(c1ccc(S(=O)(=O)Cc2cc(F)ccc2F)c([N+](=O)[O-])c1)N1CCCCC1,?,–,?,–
Cc1cc(S(=O)(=O)Nc2cc3c(cc2N2CCOCC2)n(C)c(=O)c(=O)n3C)ccc1F,–,·,·,·
CCc1ccc2[nH]c(=O)c(CN(Cc3ccccc3OC)C(=O)Nc3ccccc3OC)cc2c1,–,–,23µM,–
CC(C)[n+]1ccn(C2=C([O-])c3ccccc3C(=O)/C2=N\S(=O)(=O)c2ccccc2)c1,–,–,23.1µM,–
COc1ccc(C(=O)NCc2ccc3c(c2)CCN3C(=O)c2ccncc2)cc1,–,·,·,·
CCCCCc1ccc(C(=O)CCC(=O)OCC(=O)N(CC)c2c(N)n(Cc3ccccc3)c(=O)[nH]c2=O)cc1,–,–,–,–
CCOc1cc(/C=C2\C(=O)N(Cc3ccc(C)cc3)C(C)=C2C(=O)OC)ccc1O,?,–,13µM,–
CCC(C(=O)NC1CCCC1)N(Cc1cccs1)C(=O)Cn1nnc(-c2ccc(OC)c(OC)c2)n1 (configuration not stated),–,–,18µM,–
CCCS/C(N)=N/N=C/c1cc(C)ccc1O,–,–,?,?
CSc1nc2c(cnn2-c2ccccc2)c(=O)n1N,–,–,?,?
CCOc1cc(S(=O)(=O)n2cc(-c3ccc(F)cc3)c(N)n2)cc(OCC)c1OCC,–,–,15µM,–
COc1ccc(CCNC(=O)c2ccc(N(C)S(=O)(=O)c3ccc(C)cc3)cc2)cc1OC,–,–,?,–
O=C(O)c1cnn(-c2nc(-c3ccc(Cl)cc3)cs2)c1C(F)(F)F,–,–,?,4.5µM
COc1cccc(-c2nn(Cc3ccccc3)cc2CO)c1,–,–,?,12.6µM
CC(=O)c1cccc(NS(=O)(=O)c2cc(-c3onc(C)c3C)ccc2C)c1,–,·,·,·
SMILES,Nrf2 activator,IL2 activator,ELG1 DNA repair,BRCA1 expr act
Cc1ccc(S(=O)(=O)NCC2CCC(C(=O)NCCc3ccc(Cl)cc3)CC2)cc1 (configuration not stated),–,·,·,·
CS(=O)c1ccccc1-c1nc(-c2ccc(Cl)cc2)no1 (configuration not stated),–,–,?,11.2µM
CN(C(=O)c1ccco1)c1nnc(-c2ccc(F)cc2)s1,7.08µM,–,?,–
CCCCC(=O)Nc1ccc(C(=O)OCc2cc(=O)n3ccsc3n2)cc1,–,·,·,·
COc1cc(NC(=O)CN2CCN(c3ccccc3O)CC2)c(C)cc1[N+](=O)[O-],–[9.22 µM],–,21µM,–
CCNC(=O)/C(C#N)=C/c1c(N2CCN(c3ccccc3)CC2)nc2c(C)cccn2c1=O,–,–,?,–
COc1ccc(S(=O)(=O)N2CCOCC2)cc1NC(=O)c1cc2c(s1)CCCC2,–,–,16.4µM,–
O=C(CCl)Nc1cccc2ncccc12,?,–,25.9µM,–
CCn1nnc2sc3c(c2c1=O)CCC(C)C3 (configuration not stated),–,–,?,12.6µM
CC(=O)c1sc2nc(-c3cccs3)ccc2c1N,13µM,–,?,–
COc1ccc(CCNC(=O)c2cnc3ccc(C)cn3c2=O)cc1,–,·,·,·
FC(F)Oc1ccc(C2N=C(c3ccccc3)NO2)cc1 (configuration not stated),–,–,?,4.5µM
O=C(Cn1c(=O)n(Cc2nc(-c3ccccc3)no2)c(=O)c2cc3c(cc21)OCO3)Nc1ccc(Cl)cc1,–,·,·,·
O=C(N[C@@H]1C/C=C\C[C@@H](CC(=O)N(CCO)Cc2ccccc2)C(=O)NC[C@H](c2ccccc2)OC1=O)OCC1c2ccccc2-c2ccccc21,–,–,14.6µM,–
O=C(Cn1c(=O)n(Cc2ccc(F)cc2)c(=O)c2sc3ccccc3c21)NCc1ccccc1Cl,–,·,·,–
O=C(Nc1cccc2ncccc12)c1ccccc1F,12.6µM,–,–,–
O=C(Nc1ccc2nc(C3CC3)n(Cc3ccc(F)cc3)c(=O)c2c1)c1ccco1,–,–,?,–
COc1ccc(CCNC(=O)c2sc3cc(C)ccc3c2Cl)cc1,–,–,–,–
CCNC(=O)C1(C)CCCN(Cc2noc(-c3c(C)noc3C)n2)C1 (configuration not stated),–[9.22 µM],–,·,–
CCCCNC(=O)C(NC(=O)c1ccccc1)C(=O)c1ccccc1 (configuration not stated),·,–,·,·
CCC(=NCCc1c(C)[nH]c2ccccc12)C1=C(O)CC(c2ccccc2)CC1=O (configuration not stated),–,–,8.2µM,–
CC(C)c1ccc(S(=O)(=O)/N=C2\C=C(NS(=O)(=O)c3ccccc3)C(=O)c3ccccc32)cc1,–,–,?,–
O=C(NC1CCCc2ccccc21)c1ccc2c(c1)sc1nc(-c3ccccc3)cn12 (configuration not stated),–,·,·,·
C[C@H](CO)N1C[C@H](C)[C@@H](CN(C)S(=O)(=O)c2cccs2)Oc2ccc(NS(=O)(=O)c3ccc(F)cc3)cc2C1=O,–,–,6.5µM,–
O=c1cc(-c2ccc(F)cc2)oc2ccccc12,11µM,–,·,–
SMILES,Nrf2 activator,IL2 activator,ELG1 DNA repair,BRCA1 expr act
CCOc1ccc(C2C(=O)N(C3CCCCC3)CC(=O)N2Cc2ccccc2OC)cc1OC (configuration not stated),–,·,·,·
CSC1=NC(C)(C)C=C(/C=C/c2ccc(Cl)cc2)N1,5.62µM,–,–,–
CCn1cc(C(=O)N(C)c2cc(C)ccc2OC)c2cc(OC)c(OC)cc2c1=O,–,–,?,–
Nc1nnc(-c2ccc(Cl)cc2Cl)s1,–,–,?,10µM
CCC(C)(C)c1ccc(OCCCC[n+]2ccccc2)c(C(C)(C)CC)c1,–,–,18µM,–
O=C(O)CCCn1c(O)c(C=C2N=c3ccccc3=N2)sc1=S,14µM,–,?,–
Cc1ccc(S(=O)(=O)CCSc2n[nH]c(=O)n2-c2ccccc2)cc1,?,–,–,–

# Screens deposited in PubChem by National Center for Advancing Translational Sciences (NCATS).
